Experiment in all cases: PBM; 200 nM protein, PBS
Holding throughout (conditions): dsDNA, one strand shown

The target of assay [1] is T1, SIX6 (Homo sapiens, UniProt O95475 114-200, L167I).
T1 sequence: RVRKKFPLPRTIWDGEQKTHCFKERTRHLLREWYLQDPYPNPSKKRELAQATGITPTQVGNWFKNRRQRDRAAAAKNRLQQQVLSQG

Assay [2] addresses T2, SIX6 (Homo sapiens, UniProt O95475 114-200, L143V).
T2 sequence: T1 sequence with L30V, I54L

In assay [3] the target is T3, SIX6 (Homo sapiens, UniProt O95475 114-200, H141N).
T3 sequence: T1 sequence with H28N, I54L

In assay [4] the target is T4, SIX6 (Homo sapiens, UniProt O95475 114-200, T165P).
T4 sequence: T1 sequence with T52P, I54L

Assay [5] addresses T5, SIX6 (Homo sapiens, UniProt O95475 114-200, L167M).
T5 sequence: T1 sequence with I54M

For assay [6], the target named is T6, SIX6 (Homo sapiens, UniProt O95475 114-200, L143M).
T6 sequence: T1 sequence with L30M, I54L

Assay [7] deals with T7, SIX6 (Homo sapiens, UniProt O95475 114-200, L143I).
T7 sequence: T1 sequence with L30I, I54L

The target of assay [8] is T8, SIX6 (Homo sapiens, UniProt O95475 114-200, T165G).
T8 sequence: T1 sequence with T52G, I54L

Assay [9] deals with T9, SIX6 (Homo sapiens, UniProt O95475 114-200, T139Q).
T9 sequence: T1 sequence with T26Q, I54L

For assay [10], the target named is T10, SIX6 (Homo sapiens, UniProt O95475 114-200, T165A).
T10 sequence: T1 sequence with T52A, I54L

The target in assay [11] is T11, SIX6 (Homo sapiens, UniProt O95475 114-200, L167V).
T11 sequence: T1 sequence with I54V

Assay [12] concerns the target T12, SIX6 (Homo sapiens, UniProt O95475 114-200).
T12 sequence: T1 sequence with I54L

Assay [13] concerns the target T13, SIX6 (Homo sapiens, UniProt O95475 114-200, T165I).
T13 sequence: T1 sequence with T52I, I54L

Positions count from the first letter of the chain named.

ATGGCCCG: the binding signal is 8.97 upbm affinity estimate (log intensity, higher = more binding, comparable within an allelic series) with SIX6 [1]; 8.9 upbm affinity estimate (log intensity, higher = more binding, comparable within an allelic series) with SIX6 [2]; 9.08 upbm affinity estimate (log intensity, higher = more binding, comparable within an allelic series) in the assay with SIX6 [3]; 9.03 upbm affinity estimate (log intensity, higher = more binding, comparable within an allelic series) in the assay with SIX6 [4]; 9 upbm affinity estimate (log intensity, higher = more binding, comparable within an allelic series) in the assay with SIX6 [5]; 8.97 upbm affinity estimate (log intensity, higher = more binding, comparable within an allelic series) with SIX6 [6]. Besides, the binding signal is 8.99 upbm affinity estimate (log intensity, higher = more binding, comparable within an allelic series) with SIX6 [7]; 9.03 upbm affinity estimate (log intensity, higher = more binding, comparable within an allelic series) in the assay with SIX6 [8]; 9.09 upbm affinity estimate (log intensity, higher = more binding, comparable within an allelic series) with SIX6 [9]; 8.99 upbm affinity estimate (log intensity, higher = more binding, comparable within an allelic series) with SIX6 [10]; 8.99 upbm affinity estimate (log intensity, higher = more binding, comparable within an allelic series) with SIX6 [11]; 9 upbm affinity estimate (log intensity, higher = more binding, comparable within an allelic series) in the assay with SIX6 [12]. In addition, in the assay with SIX6 [13], the binding signal was 9.05 upbm affinity estimate (log intensity, higher = more binding, comparable within an allelic series).
Take CCATATAC: the binding signal with SIX6 [1] is 10.3 upbm affinity estimate (log intensity, higher = more binding, comparable within an allelic series); with SIX6 [2], 10.1 upbm affinity estimate (log intensity, higher = more binding, comparable within an allelic series); in the assay with SIX6 [3] it was 10.3 upbm affinity estimate (log intensity, higher = more binding, comparable within an allelic series); in the assay with SIX6 [4], 9.82 upbm affinity estimate (log intensity, higher = more binding, comparable within an allelic series); with SIX6 [5], 10.3 upbm affinity estimate (log intensity, higher = more binding, comparable within an allelic series); with SIX6 [6], 10.4 upbm affinity estimate (log intensity, higher = more binding, comparable within an allelic series). In addition, the binding signal in the assay with SIX6 [7] is 10.1 upbm affinity estimate (log intensity, higher = more binding, comparable within an allelic series); with SIX6 [8], 10.4 upbm affinity estimate (log intensity, higher = more binding, comparable within an allelic series); in the assay with SIX6 [9], 10.5 upbm affinity estimate (log intensity, higher = more binding, comparable within an allelic series); in the assay with SIX6 [10], 10.3 upbm affinity estimate (log intensity, higher = more binding, comparable within an allelic series); in the assay with SIX6 [11] it was 10.2 upbm affinity estimate (log intensity, higher = more binding, comparable within an allelic series); with SIX6 [12] it was 10.4 upbm affinity estimate (log intensity, higher = more binding, comparable within an allelic series). Moreover, in the assay with SIX6 [13], the binding signal was 10.3 upbm affinity estimate (log intensity, higher = more binding, comparable within an allelic series).
Consider GAAAGCGC, for which the binding signal with SIX6 [1] was 8.91 upbm affinity estimate (log intensity, higher = more binding, comparable within an allelic series); with SIX6 [2] it was 8.99 upbm affinity estimate (log intensity, higher = more binding, comparable within an allelic series); with SIX6 [3] it was 8.85 upbm affinity estimate (log intensity, higher = more binding, comparable within an allelic series); with SIX6 [4], 9.04 upbm affinity estimate (log intensity, higher = more binding, comparable within an allelic series); in the assay with SIX6 [5], 8.97 upbm affinity estimate (log intensity, higher = more binding, comparable within an allelic series); with SIX6 [6], 8.96 upbm affinity estimate (log intensity, higher = more binding, comparable within an allelic series). Moreover, the binding signal was 8.97 upbm affinity estimate (log intensity, higher = more binding, comparable within an allelic series) with SIX6 [7]; 9 upbm affinity estimate (log intensity, higher = more binding, comparable within an allelic series) with SIX6 [8]; 9 upbm affinity estimate (log intensity, higher = more binding, comparable within an allelic series) in the assay with SIX6 [9]; 9.02 upbm affinity estimate (log intensity, higher = more binding, comparable within an allelic series) in the assay with SIX6 [10]; 8.93 upbm affinity estimate (log intensity, higher = more binding, comparable within an allelic series) in the assay with SIX6 [11]; 8.96 upbm affinity estimate (log intensity, higher = more binding, comparable within an allelic series) in the assay with SIX6 [12]. The binding signal with SIX6 [13] is 8.97 upbm affinity estimate (log intensity, higher = more binding, comparable within an allelic series).
On to ATGGTATC, for which the binding signal is 11 upbm affinity estimate (log intensity, higher = more binding, comparable within an allelic series) in the assay with SIX6 [1]; 10.3 upbm affinity estimate (log intensity, higher = more binding, comparable within an allelic series) in the assay with SIX6 [2]; 11 upbm affinity estimate (log intensity, higher = more binding, comparable within an allelic series) with SIX6 [3]; 9.62 upbm affinity estimate (log intensity, higher = more binding, comparable within an allelic series) with SIX6 [4]; 10.6 upbm affinity estimate (log intensity, higher = more binding, comparable within an allelic series) in the assay with SIX6 [5]; 10.7 upbm affinity estimate (log intensity, higher = more binding, comparable within an allelic series) in the assay with SIX6 [6]. Besides, the binding signal was 10.4 upbm affinity estimate (log intensity, higher = more binding, comparable within an allelic series) with SIX6 [7]; 11.1 upbm affinity estimate (log intensity, higher = more binding, comparable within an allelic series) with SIX6 [8]; 11.2 upbm affinity estimate (log intensity, higher = more binding, comparable within an allelic series) with SIX6 [9]; 10.9 upbm affinity estimate (log intensity, higher = more binding, comparable within an allelic series) in the assay with SIX6 [10]; 10.8 upbm affinity estimate (log intensity, higher = more binding, comparable within an allelic series) with SIX6 [11]; 10.9 upbm affinity estimate (log intensity, higher = more binding, comparable within an allelic series) with SIX6 [12]. Also, the binding signal in the assay with SIX6 [13] was 10.8 upbm affinity estimate (log intensity, higher = more binding, comparable within an allelic series).
Regarding CGATACCA, the binding signal in the assay with SIX6 [1] is 10.8 upbm affinity estimate (log intensity, higher = more binding, comparable within an allelic series); in the assay with SIX6 [2], 10 upbm affinity estimate (log intensity, higher = more binding, comparable within an allelic series); in the assay with SIX6 [3] it was 10.8 upbm affinity estimate (log intensity, higher = more binding, comparable within an allelic series); with SIX6 [4], 9.44 upbm affinity estimate (log intensity, higher = more binding, comparable within an allelic series); in the assay with SIX6 [5], 10.3 upbm affinity estimate (log intensity, higher = more binding, comparable within an allelic series); with SIX6 [6] it was 10.7 upbm affinity estimate (log intensity, higher = more binding, comparable within an allelic series). The binding signal in the assay with SIX6 [7] is 10.1 upbm affinity estimate (log intensity, higher = more binding, comparable within an allelic series); with SIX6 [8] it was 11 upbm affinity estimate (log intensity, higher = more binding, comparable within an allelic series); with SIX6 [9], 11.1 upbm affinity estimate (log intensity, higher = more binding, comparable within an allelic series); in the assay with SIX6 [10] it was 10.8 upbm affinity estimate (log intensity, higher = more binding, comparable within an allelic series); with SIX6 [11], 10.6 upbm affinity estimate (log intensity, higher = more binding, comparable within an allelic series); with SIX6 [12], 10.8 upbm affinity estimate (log intensity, higher = more binding, comparable within an allelic series). In the assay with SIX6 [13], the binding signal was 10.6 upbm affinity estimate (log intensity, higher = more binding, comparable within an allelic series).
For AGTGATAC, the binding signal with SIX6 [1] is 11.6 upbm affinity estimate (log intensity, higher = more binding, comparable within an allelic series); in the assay with SIX6 [2], 10.5 upbm affinity estimate (log intensity, higher = more binding, comparable within an allelic series); with SIX6 [3], 11.5 upbm affinity estimate (log intensity, higher = more binding, comparable within an allelic series); with SIX6 [4] it was 9.81 upbm affinity estimate (log intensity, higher = more binding, comparable within an allelic series); with SIX6 [5] it was 10.9 upbm affinity estimate (log intensity, higher = more binding, comparable within an allelic series); with SIX6 [6] it was 11.2 upbm affinity estimate (log intensity, higher = more binding, comparable within an allelic series). For the same sequence, the binding signal in the assay with SIX6 [7] was 10.5 upbm affinity estimate (log intensity, higher = more binding, comparable within an allelic series); with SIX6 [8] it was 11.6 upbm affinity estimate (log intensity, higher = more binding, comparable within an allelic series); with SIX6 [9] it was 11.5 upbm affinity estimate (log intensity, higher = more binding, comparable within an allelic series); in the assay with SIX6 [10] it was 11.5 upbm affinity estimate (log intensity, higher = more binding, comparable within an allelic series); with SIX6 [11] it was 11.4 upbm affinity estimate (log intensity, higher = more binding, comparable within an allelic series); with SIX6 [12], 11.2 upbm affinity estimate (log intensity, higher = more binding, comparable within an allelic series). Further, in the assay with SIX6 [13], the binding signal was 11.4 upbm affinity estimate (log intensity, higher = more binding, comparable within an allelic series).

The values are drawn from article PMC11006913.
